Measured values as given in PubChem BioAssay (NCATS).
Inconclusive results are not listed. Calls of active or inactive are those of the source. The call rests on the fitted dose curve.

Assay: Primary qHTS to identify inhibitors of SARS-CoV-2 cell entry (AID 1645846); further: nearly all actives have a fitted effect of over 45% in size
Details: SARS-CoV-2 pseudovirus cell entry assay, luminescence; activity change, negative = inhibition: at 57.1 µM (top of the series) unless noted
Excerpt: Assay Provider: Wei Zheng, Ph.D.
National Center for Advancing Translational Sciences, National Institute of Health, Rockville, MD.
SARS-CoV-2 spike protein, within the viral envelope, mediates viral attachment and infection of host cells. The SARS-CoV-2 spike protein specifically binds to the host receptor ACE2 (Angiotensin-converting enzyme 2). This interaction promotes endocytosis of the viral particle, additional events lead to viral-host cell membrane fusion and release of the viral contents, allowing viral replication.
While SARS-CoV-2 requires BSL-3 facilities for live virus work, pseudotyped partices (PP) that incorporate SARS-CoV-2 spike proteins without replication elements could facilitate studies on viral entry mechanisms in a BSL-2 setting. This PP cell entry assay could also enable screening of small molecule compound libraries in BSL-2 setting to identify inhibitors of SARS-CoV-2 cell entry.
PROTOCOL TABLE (format as described by Inglese J, Shamu CE and Guy RK. 2007)
SEQUENCE No. (e.g., 1, 2, 3, etc.); […] (e.g., Cells, Incubation, Reagent, etc.); VALUE and DESCRIPTION.
1. Cells. Seed 1500 HEK293-ACE2 cells (Expi293F with stable expression of human ACE2) in 2 uL/well media (DMEM, 10% FBS, 1x L-glutamine, 1x Pen/Strep, 1 ug/ml puromycin) in white 1536-well assay plates (Greiner #782073).
2. Incubation. Incubate at 37C with 5% CO2 overnight (~16 h).
3. Compounds. Dispense 23 nL/well compounds in DMSO via pin transfer.
4. Incubation. Incubate for 1 hr at 37C 5% CO2.
5. Reagent. Dispense 2 uL/well of SARS-CoV-2-S pseudotyped particles. [a] PPs are produced with murine leukemia virus pseudotyping. [b] SARS-CoV-2-S is Wuhan-Hu-1 sequence (BEI #NR-52420) with C-terminal 19 amino acid truncation.
6. Centrifuge. […]
7. Incubation. Incubate at for 48 hr at 37C 5% CO2
8. Centrifuge. Remove supernatant with gentle centrifugation using a Blue Washer (BlueCat Bio).
9. Reagent. Dispense 4 uL/well of Bright-Glo Luciferase detection reagent (Promega #E2620).
10. Incubation. Incubate for 5 min at room temperature.
11. Detection. Read luminescence signal (Viewlux plate reader, PerkinElmer). Data was normalized with wells containing SARS-CoV-2-S PP as 100%, and wells containing bald PP (no fusion protein) as 0%.
Potency means the concentration at half of the fitted maximal effect.

SMILES | outcome | activity change, negative = inhibition | Potency
Cc1cc(Nc2cc(N)ncn2)c(=O)n2c1C(=O)NC21CCCCC1 | inactive [at 27.1 µM] | – | –
CC(C)OC(=O)[C@H](C)N[P@](=O)(OC[C@H]1O[C@@H](n2ccc(=O)[nH]c2=O)[C@](C)(F)[C@@H]1O)Oc1ccccc1 | – | -40% | –
C=CCN1CC[C@]23c4c5ccc(O)c4O[C@H]2[C@@H](OCCOCCOCCOCCOCCOCCOCCOC)CC[C@@]3(O)[C@H]1C5 | – | -22.8% | –
CCCC(=O)O[C@]1(C(=O)COC(=O)CC)[C@@H](C)C[C@H]2[C@@H]3CCC4=CC(=O)C=C[C@]4(C)[C@@]3(F)[C@@H](O)C[C@@]21C | inactive | – | –
O=C(Cc1ccccc1)Nc1nnc(CCSCCc2nnc(NC(=O)Cc3ccccc3)s2)s1 | inactive | – | –
NC1CCCN(c2c(/C=C3\SC(=O)NC3=O)cccc2-c2ccccc2)C1 (stereo not given) | – | -5.59% | –
Cc1cc(-c2cnn3c(NCC4CC(C)(O)C4)cc(Oc4cccnc4)nc23)ccc1C(=O)NC1CC1 (stereo not given) | – | -11.3% [at 5.25 µM] | –
CCCCCCCCCCCCCCCC(=O)OCC=C(C)C=CC=C(C)C=CC1=C(C)CCCC1(C)C | – | -0.93% | –
O=C(O)C1=C(CSc2nnnn2CS(=O)(=O)O)CS[C@@H]2[C@@H](NC(=O)[C@H](O)c3ccccc3)C(=O)N12 | – | -22.2% | –
Cc1[nH]cnc1CN1CCN(C(=O)N[C@@H](CC(C)C)C(=O)O)[C@@H](Cc2ccccc2)C1=O | – | 3.22% | –
CC(C)CCCC(C)NC(C)C (stereo not given) | – | -25.3% | –
Cc1nc2ccc(C(=O)N3CCC4(CC3)CC(=O)c3c(cnn3C(C)C)C4)cc2[nH]1 | – | – | 14.1 µM (active)
COc1nnc2ccc(N3CCC(c4ccc(OCCN5CCN(C)C(=O)[C@H]5C)cc4)CC3)nn12 | inactive | – | –
CC=CC1C(C(=O)OCc2c(F)c(F)c(COC)c(F)c2F)C1(C)C (stereo not given) | – | -7.64% | –
Cc1cc2c(F)c(Oc3ncnn4cc(OCC(C)OC(=O)C(C)N)c(C)c34)ccc2[nH]1 (stereo not given) | – | – | 11.2 µM (active)
Cc1ccc(NC(=O)c2ccc(CN3CCNCC3)cc2)cc1Nc1nccc(-c2cccnc2)n1 | – | -27.5% | –
C[C@]12C=CC(=O)C=C1CCC1C2[C@@H](O)C[C@@]2(C)C1CC[C@]2(O)C(=O)COC(=O)CCC(=O)O (stereo not given in full) | – | -21.3% | –
C/C(=N\NC(=S)N1CCC1)c1ccccn1 | – | -96.5% | –
CC(=O)OCC1=C(C(=O)O)N2C(=O)[C@@H](NC(=O)CC#N)[C@H]2SC1 | inactive | – | –
COc1ccc(C(=O)C2CCN(CC(=O)N(Cc3nc4c(c(=O)[nH]3)COCC4)CC3CC3)CC2)cc1 | – | -20.6% | –

SMILES | outcome | activity change, negative = inhibition | Potency
CC[C@@]1(O)C(=O)OCc2c1cc1n(c2=O)Cc2c-1nc1ccccc1c2CCNC(C)C | – | -96.8% [at 5.25 µM] | –
CC[C@@H](C)C[C@@H](C)CCCCCCCCC(=O)NC1C[C@@H](O)[C@@H](NCCN)NC(=O)[C@@H]2[C@@H](O)CCN2C(=O)[C@H]([C@H](O)CCN)NC(=O)[C@H]([C@H](O)[C@@H](O)c2ccc(O)cc2)NC(=O)[C@@H]2C[C@@H](O)CN2C(=O)[C@H]([C@@H](C)O)NC1=O (stereo not given in full) | – | -9.2% [at 27.1 µM] | –
C[C@@H](Oc1cc(C(=O)Nc2ccc(C(=O)N3CCN(C)CC3)cc2)nnc1N)c1c(Cl)ccc(F)c1Cl | – | – | 12.6 µM (active)
CCNC(=O)Nc1ncc(-c2cc(-c3c(C)cc(OC)cc3C)nc(-c3cnccn3)n2)s1 | – | -1.07% | –
FC(F)(F)c1ccc(/C=C/c2nc(COc3ccc(CCCCn4ccnn4)cc3)co2)cc1 | – | -95.9% | –
CC(=O)OCC(=O)[C@@]1(O)CC[C@H]2[C@@H]3C[C@H](C)C4=CC(=O)C=C[C@]4(C)[C@H]3[C@@H](O)C[C@@]21C | inactive | – | –
COc1cccc(OCCCN)c1-c1cc(Nc2cnc(C#N)cn2)n[nH]1 | – | -33% | –
CN1C(N)=N[C@](C)(c2cc(NC(=O)c3ccc(F)cn3)ccc2F)CS1(=O)=O | – | -0.893% | –
O=C(Nc1ccc(-c2ccnc(Nc3ccc(N4CCOCC4)cc3)n2)cc1)C1CCCN1 (stereo not given) | – | -3.33% | –
COc1ccccc1C(=O)Nc1cc2c(cc1N1CCNC[C@H]1C)n(C)c(=O)n2C | – | -55.2% | –
Cc1c(NC(=O)c2cc(C(N)=O)nc3cc(F)ccc23)c(C(F)(F)F)nn1Cc1ccc(C#N)cc1 | – | -65.9% | –
CC(C)[C@]12O[C@H]1[C@@H]1O[C@@]13[C@@]1(C)CCC4=C(COC4=O)[C@@H]1C[C@@H]1O[C@@]13C2=O | – | -93.1% | –
CC(C)(O)[C@H]1CC[C@@](C)([C@H]2[C@@H](O)C[C@@]3(C)[C@@H]4C[C@H](O[C@@H]5O[C@H](CO)[C@@H](O)[C@H](O)[C@H]5O)[C@H]5C(C)(C)[C@@H](O[C@@H]6OC[C@@H](O)[C@H](O)[C@H]6O)CC[C@@]56C[C@@]46CC[C@]23C)O1 | inactive | – | –
Cc1cc(I)ccc1Nc1c(C(=O)NOCC2CC2)cc(F)c(F)c1F | – | – | 12.6 µM (active)
O=S(=O)(O)CC(S)CS (stereo not given) | inactive | – | –
CC(=O)Nc1ccc(C(=O)NC(C)(C)C)cc1 | inactive | – | –
Cc1c(F)cc(C(=O)NC2CC2)cc1-c1c(F)cn2c(C(C)(C)C)nnc2c1F | – | 3.6% | –
CCC(C(=O)O)[C@H]1CC[C@H](C)[C@H]([C@@H](C)[C@H](O)[C@H](C)C(=O)[C@H](CC)[C@H]2OC3(C=C[C@@H](O)[C@]4(CC[C@@](C)([C@H]5CC[C@](O)(CC)[C@H](C)O5)O4)O3)[C@H](C)C[C@@H]2C)O1 (stereo not given in full) | – | – | 0.794 µM (active)
O=C(/C=C/c1ccc2ccc(C(F)(F)F)cc2n1)c1ccncc1 | – | -5.32% | –
N#Cc1cccnc1N1CCN(C(=O)c2cccc(Cc3n[nH]c(=O)c4ccccc34)c2)CC1 | – | -93.1% | –
